This passage reports Potency results from PubChem BioAssay (NCATS).

Records with an inconclusive call do not appear. The source made the active and inactive calls. Calls follow the shape of the dose curve; as a rule, active = well fitted cell-killing curve with a large enough effect; inconclusive = small, poorly fitted or top-dose-only effect, or effect the other way; inactive = no such curve, though single readings can be large or run the other way.
Potency is read from the fitted curve at half-maximal effect.

This test can be described thus: Quantitative High-Throughput drug screen in 47 multiple myeloma cell lines against the NCATS MIPE library collection: EJM_DSMZ cell viability assay (AID 1918926; also: nearly all actives have a fitted effect of over 30% in size). To be noted: EJM myeloma cell viability, CellTiter-Glo ATP, 48 h; series mostly up to 45.8 µM. In short, it runs like this: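 Relative luminescence from CellTiter-Glo served as the viability signal, referenced to DMSO-treated (100%) and cell-free medium (0%) controls. Treatment lasted 48 hours at 37C with 500 cells per well.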
For the molecule `Cc1ccc(C(N)=O)cc1Nc1nccc(-c2cn(C(C)C)c3cnccc23)n1`, the Potency is 7.43 µM (active).

In the case of `N#CCNC(=O)c1ccc(-c2ccnc(Nc3ccc(N4CCOCC4)cc3)n2)cc1`, the Potency was 11.8 µM (active).

With `c1ccc2c(CCNc3ccc(Nc4ccncc4)cc3)c[nH]c2c1`, the Potency was 14.8 µM (active).

As to `C#Cc1cccc(Nc2ncnc3cc(OC)c(OCCCCCCC(=O)NO)cc23)c1`, the Potency is 0.469 µM (active).

Take `C[C@@H](Oc1cc(-n2cnc3ccc(CN4CCN(C)CC4)cc32)sc1C(N)=O)c1ccccc1C(F)(F)F`: the Potency was 23.5 µM (active).

`CN(c1ncccc1CNc1nc(Nc2ccc3c(c2)CC(=O)N3)ncc1C(F)(F)F)S(C)(=O)=O`: the Potency was 8.33 µM (active).

Turning to `COc1cccc(Nc2c(C(N)=O)cnc3c(C)cc(S(=O)(=O)c4cccc(C(=O)N(C)C)c4)cc23)c1`, the Potency result is “inactive”.

Regarding `O=C1CCC[C@@H]2[C@H]3CCC[N+]4([O-])CCC[C@@H](CN12)[C@@H]34` (stereo partly drawn), the Potency entry was “inactive”.

In the case of `COC(=O)C[C@](O)(CCCC(C)(C)O)C(=O)O[C@@H]1C(OC)=C[C@]23CCCN2CCc2cc4c(cc2[C@H]13)OCO4`, the Potency result was “inactive”.

Take `CCN(CC)CCCCNc1ncc2cc(-c3cc(OC)cc(OC)c3)c(NC(=O)NC(C)(C)C)nc2n1`: the Potency is 23.5 µM (active).

Turning to `Cc1ccc(NC(=O)C2(c3ccc4c(c3)OC(F)(F)O4)CC2)nc1-c1cccc(C(=O)O)c1`, the Potency was 0.0833 µM (active).

Regarding `CCCCN1CCC(CNC(=O)c2c3n(c4ccccc24)CCCO3)CC1`, the Potency is 1.48 µM (active).

For `Fc1cc(-c2cccc3ncc(-c4cnn(C5CCNCC5)c4)nc23)cc(F)c1CN1CCOCC1`, the Potency was 20.9 µM (active).
